Measured values taken from PubChem BioAssay (NCI).
About 83,000 compounds went through this panel and 20% of them were active in at least one assay; those are over-represented in the sample as a whole.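 Growth was measured after 48 h exposure to one concentration of compound in 96-well plates. Values under 10 count as active.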 The source made the active and inactive calls.

Test system: NCI-H460 lung
Assay: NCI-60 one-dose screen, 48 h (100 = growth as untreated, 0 = no growth, -100 = all killed)
Conditions: 10 µM unless noted

Row | Structure (SMILES) | growth
1 | O=C(CC1(O)C(=O)N(Cc2ccccc2)c2ccc(F)cc21)c1ccc(C(=O)NCC2CCC3(CC2)OOC2(CCCCC2)OO3)cc1 (stereo unspecified) | -51.8% (active)
2 | c1cnc2[nH]cc(-c3csc(-c4cn(CCCCN5CCCCC5)c5ccccc45)n3)c2c1 | 76.3% (inactive)
3 | COc1ccc(NC([Se])=NC23CC4CC(CC(C4)C2)C3)cc1 | -8.63% (active)
4 | Clc1cccc(Cl)c1Cl | 107% (inactive)
5 | C[C@]12CCc3sc(-c4ccccc4O)nc3C1=CC[C@@H]1[C@@H]2CC[C@]2(C)C(=O)CC[C@@H]12 | 108% (inactive)
6 | O=C(CC1(O)C(=O)Nc2ccccc21)c1ccc(C(=O)NCC2CCC3(CC2)OOC2(CCCCC2)OO3)cc1 (stereo unspecified) | 77.1% (inactive)
7 | CCCOC(=O)N[C@H]1CCc2c(Br)c(OC)c(OC)c(OC)c2-c2ccc(SC)c(=O)cc21 | -18.1% (active)
8 | Cc1cc(C)c(CBr)c(C)c1 | 109% (inactive)

Test system: HOP-92 NSCLC
Assay: as above
Conditions: 10 µM unless noted

Row | Structure (SMILES) | growth
9 | CCCC[C@H](NC(=O)[C@H]1CCCN1C)C(=O)N(C)[C@H](C[C@@H](OC(C)=O)c1nc(C(=O)N[C@@H](Cc2ccccc2)C[C@H](C)C(=O)OCC)cs1)C(C)C | 7.16% (active)
10 | COc1ccc2c(c1)c(-c1nc(-c3c[nH]c4ncccc34)cs1)cn2CCCCN1CCCCC1 | 20.5% (inactive)
11 | COC(=O)[C@H](Cc1ccccc1)NC(=O)c1csc([C@@H](C[C@H](C(C)C)N(C)C(=O)[C@@H](NC(=O)[C@H]2CCCN2C)C2CC2)OC(C)=O)n1 | 8.6% (active)
12 | C[C@]12CC[C@H]3[C@@H](CC[C@]4(O)C[C@@H](O[C@@H]5O[C@H](CO)[C@@H](O[C@@H]6OC[C@@H](O)[C@H](O)[C@H]6O)[C@H](O)[C@H]5O)CC[C@]34C=O)[C@@]1(O)CC[C@@H]2C1=CC(=O)OC1 | 43.7% (inactive)
13 | c1cc2c(c3c1CCNC3)OCO2 | 120% (inactive)
14 | Fc1ccc2c(c1)c(-c1nc(-c3c[nH]c4ncccc34)cs1)cn2CCCCN1CCCCC1 | -52.8% (active)
15 | O=C(Nc1ccncc1F)c1cn(CC2CC2)c2ccccc12 | 123% (inactive)
16 | COP(=S)(N1CC1)N1CC1 | 98.6% (inactive)
17 | C/C=C(\C)C(=O)O[C@@H]1C(O)[C@H]2OC(COC(=O)CCC(=O)CCCCCC[C@H](CCCCC)O[C@@H]3OC(C)[C@H](OC(C)=O)C(O)[C@H]3O2)[C@H]1OC(=O)/C=C/c1ccccc1 (stereo partly specified) | -11.4% (active)
18 | CCc1ccccc1[C@@H]1C[C@]2(C)CCO[C@@H]2OO1 | 92.7% (inactive)
19 | CC(=O)O[C@H](C[C@H](C(C)C)N(C)C(=O)[C@@H](NC(=O)[C@H]1CCCCN1C)C(C)(C)C)c1nc(C(=O)N[C@@H](Cc2ccccc2)C[C@H](C)C(=O)O)cs1 | 35.3% (inactive)
20 | COc1ccc(C(=O)c2cc(OC)c(OC)c(OC)c2)cc1OC(C)=O | 50.9% (inactive)
21 | COc1ccc(N(CC(=O)NCCC[Te]c2ccccc2)C(=O)CNC(=O)OC(C)(C)C)cc1 | -19.9% (active)
22 | COC(=O)[C@@H](C)C[C@H](Cc1ccccc1)NC(=O)c1csc([C@@H](C[C@H](C(C)C)N(C)C(=O)[C@@H](NC(=O)[C@H]2CCCCN2C)C(C)C)OC(C)=O)n1 | -13.5% (active)
23 | CC[C@H](C)[C@@H]1OC(=O)C(C)(C)[C@H](O)[C@H](Cc2ccccc2)OC(=O)[C@H](C(C)C)OC(=O)[C@@H](NC(=O)c2cccc(NC=O)c2O)[C@@H](C)OC1=O | 68% (inactive)
24 | NC(=O)CNc1ccc([As]=[As]c2ccc(NCC(N)=O)cc2)cc1 (stereo unspecified) | 63.6% (inactive)
25 | Fc1ccc2c(c1)c(-c1nc(-c3c[nH]c4ncccc34)cs1)cn2CCN1CCOCC1 | 18.8% (inactive)
26 | O=C([O][Hg][CH2]C1COCC([CH2][Hg][O]C(=O)c2ccccc2)O1)c1ccccc1 (stereo unspecified) | 77% (inactive)
27 | O=[N+]([O-])CC(c1ccccc1Cl)c1c(-c2ccccc2)[nH]c2ccccc12 (stereo unspecified) | 36.1% (inactive)
28 | CCn1c2ccccc2c2cc(C(=O)c3cccc4c3CCCN4)ccc21 | 101% (inactive)
29 | COc1ccc(/C(C)=C(\c2ccc(OCCN3CCOCC3)cc2)c2ccc(OC(=O)Cc3ccccc3)cc2)cc1 | 105% (inactive)
30 | Cc1cc(N(CCCl)CCCl)ccc1C=Nc1ccc(-c2csc(Cc3ccccc3)n2)cc1 | 47.5% (inactive)
31 | Cc1ccc2c(C(C[N+](=O)[O-])c3cccs3)c(-c3ccccc3)[nH]c2c1 (stereo unspecified) | 25.5% (inactive)
